Measurements published in PubChem BioAssay AID686978 (National Center for Advancing Translational Sciences (NCATS), 2013).
Among all 420,000 compounds or so, about 64,000 (15%) were called active. About 27% were inconclusive and are not listed. The list is a sample of the results. Unmarked numbers belong to inactive results. The call rests on the fitted dose curve; in most records, active means well fitted inhibition curve with a large enough effect; inconclusive means small, poorly fitted or top-dose-only effect; inactive means flat fitted curve, though single readings scatter.

Experiment: qHTS for Inhibitors of human tyrosyl-DNA phosphodiesterase 1 (TDP1): qHTS in cells in absence of CPT; further: nearly all actives have a fitted effect of over 55% in size
Conditions: DT40 Tdp1-/- hTDP1 cells, no CPT, ATP luminescence, 48 h; activity change, negative = growth inhibition: at 46.2 µM (top of the series)
How it was run: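 Camptothecin absent (DMSO only). Human TDP1-complemented DT40 knockout cells, 400 cells/well, 37 °C for minimum 48 hr; ATP measured via CellTiter-Glo, 30 min dark incubation, luminescence.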
On the % scale 0 is the no-effect control and ±100 the full control effect; potency means the concentration at half of the fitted maximal effect.

Row | SMILES | activity change, negative = growth inhibition | Potency
1 | CC(NC(=O)c1ccccc1C(=O)O)c1ccc(-n2ccnc2)cc1 (stereo unspecified) | 4.82% | –
2 | CCN(CC)CCN(C)C(c1ccnc2ccccc12)c1nnnn1-c1ccc2c(c1)OCCO2 (stereo unspecified) | – | 18.4 µM (active)
3 | COc1cc2c(cc1O)C(SC)=NC(C)(C)C2 | – | 29.1 µM (active)
4 | CCOC(=O)CNC(=O)c1nn(-c2cccc(OC)c2)c(=O)c2ccccc12 | -15.7% | –
5 | Cc1ccc(C(NC(=O)N2CCCC2)C(Cl)(Cl)Cl)cc1F (stereo unspecified) | – | 20.6 µM (active)
6 | CN1CCC2(CC1)NC(=O)NC2=O | -11.8% | –
7 | CC(=O)N1CCN(S(=O)(=O)c2cccc(C(=O)NC3CCC(C)CC3)c2)CC1 (stereo unspecified) | -7.02% | –
8 | OC1CN=C2Sc3ccccc3N2C1 (stereo unspecified) | -19.7% | –
9 | CC(Sc1nncn1C)C(=O)Nc1cc(C(F)(F)F)ccc1N1CCOCC1 (stereo unspecified) | -4.89% | –
10 | COc1ccc(NC(=O)CN(C)C(=O)Cc2coc3cc(C)c(C)cc23)cc1 | 1.68% | –
11 | O=C1CCCc2nn(-c3ccccc3)nc21 | -6.94% | –
12 | C1=C(N2CCOCC2)/C(=C/c2nc3ccccc3[nH]2)CC1 | – | 23.1 µM (active)
13 | COc1ccc(Cc2nnc(SCC(=O)Nc3ccc(C)c(Cl)c3)[nH]c2=O)cc1 | -11.1% | –
14 | Cc1cc(C)c(S(=O)(=O)N(C)CC(=O)NCC2CCCO2)c(C)c1 (stereo unspecified) | -13.3% | –
15 | Cc1ccc(C(=O)O)cc1S(=O)(=O)NCC1CCCO1 (stereo unspecified) | -3.24% | –
16 | CCCCCOc1ccc(/C=C/C(=O)NCCc2nc3ccccc3[nH]2)cc1OC | – | 9.2 µM (active)
17 | Cc1ccc(-c2nc3ccccn3c2Nc2c(C)cccc2C)o1 | – | 18.4 µM (active)
18 | O=C(COC(=O)c1ccc2c(c1)OCCO2)NCc1ccccc1 | -27% | –
19 | CCc1ccc(-c2nc(SCC(=O)NC3CCCC3)n[nH]2)cc1 | – | 23.1 µM (active)
20 | Cc1cccc(CC(=O)N2CCN=C2SCc2ccc([N+](=O)[O-])cc2)c1 | – | 16.4 µM (active)
21 | O=C(NOCc1ccccc1)c1cccc([N+](=O)[O-])c1 | -4.33% | –
22 | COc1ccc(C2CC(c3ccccc3)Nc3ncnn32)cc1 (stereo unspecified) | -9.25% | –

Row | SMILES | activity change, negative = growth inhibition | Potency
23 | OCCC1CN(Cc2ccccc2-c2ccco2)CCN1Cc1ccsc1 (stereo unspecified) | -34.4% | –
24 | O=C(NCCc1ccc(Cl)cc1)c1ccc2c(c1)N(Cc1ccc(F)cc1)C(=O)CS2 | – | 29.1 µM (active)
25 | N#C/C=C/N1CCN(Cc2ccc3c(c2)OCO3)CC1 | -14.4% | –
26 | O=C(c1ccccc1)N1CCN(c2ccc([N+](=O)[O-])c(NCc3ccco3)c2)CC1 | – | 16.4 µM (active)
27 | Cc1ccc(S(=O)(=O)N2C3C=CC(C3)C2C(=O)O)cc1 (stereo unspecified) | -0.745% | –
28 | Cn1nnc2cc(C(=O)NCCC3=CCCCC3)ccc21 | -28% | –
29 | COC(=O)CCNC(=O)c1ccc2[nH]c(C)c(C)c2c1 | -9.72% | –
30 | COc1cc2c(cc1OC)C(Nc1ccc(S(N)(=O)=O)cc1)=NC(C)(C)C2 | -1.6% | –
31 | Cc1sc2nc(SCCO)n(-c3ccccc3)c(=O)c2c1C | – | 13 µM (active)
32 | CN(C)N(C)C(=O)C(O)(c1ccccc1)c1ccccc1 | -0.464% | –
33 | O=C(NC(=S)Nc1ccc(NC(=O)c2cccs2)cc1)c1ccc([N+](=O)[O-])cc1 | 2.62% | –
34 | Cc1ccc(CC(=O)Nc2cccc(C#N)c2)cc1 | -11.9% | –
35 | Cc1ccc(S(=O)(=O)NCCC(c2ccccc2)c2ccccc2)cc1C(=O)O | -15.3% | –
36 | COc1ccc(CNC(=O)COC(=O)C2=Cc3ccccc3OC2)cc1 | -21.4% | –
37 | COCCCN(C(=S)Nc1c(C)cc(C)cc1C)C(C)c1ccncc1 (stereo unspecified) | -2.19% | –
38 | O=C(COc1ccc(Cl)cc1)NCc1nnc(SCC(=O)NCC2CCCO2)o1 (stereo unspecified) | 17.3% | –
39 | CCC1OC(c2ccc([N+](=O)[O-])cc2)=Nc2ccccc21 (stereo unspecified) | -0.861% | –
40 | O=C(c1ccc(CN2CCOCC2)cc1)N1CCN(c2ccccc2F)CC1 | -29.9% | –
41 | O=C(NCCCO)C(=O)Nc1c2c(nn1-c1ccc(F)cc1)CSC2 | -5.47% | –
42 | Cc1ccnc(N2CCC(C(=O)NC3CCCCCC3)CC2)n1 | -5.99% | –
43 | CCCCCC(O)c1cccc(OCc2ccc3ccccc3n2)c1 (stereo unspecified) | -7.93% [at 4.12 µM] | –
44 | O=C(NNC(=O)c1cc(S(=O)(=O)N2CCCCC2)ccc1Cl)c1ccccc1O | – | 20.6 µM (active)

Row | SMILES | activity change, negative = growth inhibition | Potency
45 | O=C(CN1CCN(S(=O)(=O)c2ccc(Cl)s2)CC1)N1CCCCC1 | -6.5% | –
46 | O=C(CCS(=O)(=O)c1cccc2nonc12)NCCc1ccccc1Cl | -17.1% | –
47 | Cn1c(=O)c(=O)n(C)c2cc(S(=O)(=O)NCCc3ccccc3)ccc21 | -4.87% | –
48 | N#CC1=C(N)Oc2c(sc3ccccc23)C1c1ccco1 (stereo unspecified) | – | 5.17 µM (active)
49 | Cc1ccc(C(=O)Nc2nnc(C3=COCCO3)o2)cc1C | – | 23.1 µM (active)
50 | Cc1cn([C@H]2C[C@H](O)[C@@H](/C=C/C(=O)NCCCc3ccccc3)O2)c(=O)[nH]c1=O | -6.38% | –
51 | CCc1nc2ccc(C(=O)N3CCC(O)(Cc4ccccc4)CC3)cn2c1N(C)C(=O)Cc1ccccc1 | -26.2% | –
52 | Nc1ccc(OCC(O)C[n+]2ccc(CCS(=O)(=O)[O-])cc2)cc1 (stereo unspecified) | -3.67% | –
53 | C/C(CC(=O)NC(C)c1ccccc1)=N\NC(N)=S (stereo unspecified) | 2.8% | –
54 | O=C1OC[C@@H]2CCCN2C(=O)[C@H](CC(=O)N(CCO)Cc2ccccc2)C/C=C\CC[C@@H]1Cc1ccc(F)cc1 | – | 18.4 µM (active)
55 | CN1CCN(CCCCOc2cccc3ccccc23)CC1 | – | 16.4 µM (active)
56 | CCOc1ccc(S(=O)(=O)N2CCN(C(=O)c3oc4ccccc4c3C)CC2)cc1 | -29.3% | –
57 | O=C1CN(C(=O)COC(=O)c2cnc(Cl)c(Cl)c2)c2ccccc2N1 | -4.12% | –
58 | CCNC(=S)Nc1cccc(Cl)c1C | -27.6% | –
59 | COC(=O)c1c(NC(=O)c2c(Cl)cnn2C)sc(C)c1C | -17.9% | –
60 | COc1ccccc1NC(=O)CSC1=Nc2ccccc2C2=NC(CC(=O)NCc3cccs3)C(=O)N12 (stereo unspecified) | – | 20.6 µM (active)
61 | Cc1cc(C(=O)Nc2cccc(C(F)(F)F)c2)c2c(C)nn(-c3cccc(F)c3)c2n1 | – | 23.1 µM (active)
62 | CCCCNC(=O)c1c[nH]c2ccc(S(=O)(=O)Nc3ccc(OCC)cc3)cc2c1=O | -6.94% | –
63 | CC1CN(C(=O)CCC(=O)NCc2cccnc2)c2ccccc2O1 (stereo unspecified) | -9.83% | –
64 | C=CCOC(=O)C1=C(C)OC(N)=C(C#N)C1c1ccc(F)cc1 (stereo unspecified) | – | 29.1 µM (active)
65 | Cc1cc(C(=O)COc2ccccc2Cl)c(C)n1C1CC1 | – | 6.51 µM (active)
66 | COC(=O)C[C@@H]1C=C[C@@H](NS(=O)(=O)c2cccc(OC)c2)[C@@H](CO)O1 | -2.53% | –

Row | SMILES | activity change, negative = growth inhibition | Potency
67 | O=[N+]([O-])c1ccc(NCCCO)c(C(F)(F)F)c1 | -14.2% | –
68 | Cc1ccc(CSc2nc(-c3ccccc3)c(C#N)c(=O)[nH]2)cc1 | 6.61% | –
69 | O=C(COC(=O)c1cc[n+]([O-])cc1)Nc1ccc(Cl)c(C(F)(F)F)c1 | -20.8% | –
70 | COc1ccc(CCNC(=O)COC(=O)C2CCCCC2)cc1 | 0.441% | –
71 | CC(=O)c1ccc(NC(=O)CCc2nnc3ccc(NCc4ccco4)nn23)cc1 | -26.2% | –
72 | CSc1ccc(/C=N\NC(=O)CC(=O)NC(C)C)cc1 | -2.5% | –
73 | C#CCOCCOCCOCCNc1nc(N2CCOCC2)nc(N2CCN(C(=O)[C@H](Cc3ccc(O)cc3)n3cc(CCO)nn3)CC2)n1 | 20.5% | –
74 | COc1c(C)cc(C(=O)C2CCCN(S(=O)(=O)c3c(C)noc3C)C2)cc1C (stereo unspecified) | – | 16.4 µM (active)
75 | CCN1CCN(C(c2ccc(C)cc2)c2c(O)cc(C)n(Cc3ccco3)c2=O)CC1 (stereo unspecified) | -8.76% | –
76 | Cc1c(-c2cccc(Cl)c2)nc2ccccc2c1C(=O)OCC(=O)N(C)C1CCS(=O)(=O)C1 (stereo unspecified) | -18.4% | –
77 | Cc1c(Cl)cccc1NC(=O)CSc1ccc(-c2cccnc2)nn1 | -20.6% | –
78 | COc1cc(/C=N/n2c(C)n[nH]c2=S)ccc1OCc1ccccc1 | -8.69% | –
79 | COc1ccc(C2=NO[C@@H]3C(=O)N(Cc4ccccc4)C(=O)[C@H]23)cc1OC | 0.579% | –
80 | Cc1cccc(NC(=O)CSc2nc(-c3ccco3)cc(C(F)(F)F)n2)c1C | – | 9.2 µM (active)
81 | COc1ccc(C2/C(=C(/O)c3ccccc3)C(=O)C(=O)N2c2ncccn2)cc1OC (stereo unspecified) | – | inactive
82 | Cc1ccc(S(=O)(=O)N(CC(O)CN2CCCCC2)c2cccc([N+](=O)[O-])c2)cc1 (stereo unspecified) | -4.84% | –
83 | CCOC(=O)C1CCCN(C(=O)c2cccc3ccccc23)CC1 (stereo unspecified) | -29.7% | –
84 | N#CCCn1cnc2ccccc21 | -13.7% | –
85 | COc1ccc(-n2ncc3c(N4CCCc5ccccc54)ncnc32)cc1 | -29.4% | –
86 | O=C(Nc1cc(S(=O)(=O)N2CCOCC2)ccc1OCC(F)(F)F)c1ccc(N2CCCC2=O)cc1 | -18.2% | –
87 | CCCCN1C(=O)/C(=C2/C=CC=CN2C)SC1=S | -20.2% | –
88 | CC1=NN(C(C)C)C(=O)C1 | -12.2% | –

Row | SMILES | activity change, negative = growth inhibition | Potency
89 | O=C(COc1ccccc1)NCCc1nc2ccccc2[nH]1 | 0.1% | –
90 | Cc1cc(=O)cc(C)[nH]1 | -0.466% | –
91 | Cc1nc(NCCN)c(C#N)c2c1COC(C)(C)C2 | -19.8% | –
92 | O=C(O)CCC(=O)O | 0.325% | –
93 | COc1ccc(N=C(C)c2sc3ccccc3c2O)cc1 | 0.494% | –
94 | CC1CCN(CCCNC(=O)CN2C(=O)CSc3ccc(S(=O)(=O)N4CCCCC4)cc32)CC1 | – | inactive
95 | CCc1ccc(C(=O)OCC(=O)NCC(F)(F)F)cc1 | 0.093% | –
96 | COC(=O)c1scc(-c2ccc(C)cc2)c1S(=O)(=O)Nc1cc(Cl)c(OC)cc1OC | – | 11.6 µM (active)
97 | CCOC(=O)c1ccc(NC(=O)C2CC(=O)N(c3ccc4c(c3)OCCO4)C2)cc1 (stereo unspecified) | -1.25% | –
98 | Cc1ccccc1NC(=O)CSc1ccc2nnc(-c3ccccn3)n2n1 | -11.4% | –
99 | CNC(=O)c1ccc(NC(=O)c2cccc(C(F)(F)F)c2)cc1 | -13.5% | –
100 | S=C(NC1CCCCC1)NN1CCOCC1 | 11.9% | –
101 | Cc1cccc(CN2CCN(Cc3cnn(-c4ccccc4F)c3)CC2CCO)n1 (stereo unspecified) | -16% | –
102 | CC1CCCN(C(=O)Cn2c(=O)oc3cc(S(=O)(=O)N4CCCCC4C)ccc32)C1 (stereo unspecified) | -1.35% | –
103 | COC(=O)c1cc2c(N)c(C(=O)c3ccc(Cl)cc3)sc2nc1C(OC)OC | – | 14.6 µM (active)
104 | Brc1ccc(-c2nnc(-c3ccccc3)o2)o1 | -10.6% | –
105 | COc1ccc(S(=O)(=O)Nc2cc(C)on2)cc1NC(C)=O | 9.18% | –
106 | Cn1cc(C2OC(=O)c3ccccc32)c2ccccc21 (stereo unspecified) | -28.3% | –
